In PubChem BioAssay AID1345082 (National Center for Advancing Translational Sciences (NCATS), 2018):
About 4,000 (4.3%) of roughly 94,000 compounds were called active. Inconclusive results (about 29%) are left out. The call rests on the fitted dose curve; in most records, active means well fitted inhibition curve with a large enough effect; inconclusive means small, poorly fitted or top-dose-only effect; inactive means no such curve, though single readings can be large or run the other way. Shown is part of a subset that was picked to be rich in actives.

test: Cytotoxic Profiling in NIH 3T3 Cell Line of Diverse Libraries Using Quantitative High-Throughput Screening; settings: NIH 3T3 viability, CellTiter-Glo ATP luminescence, 48-72 h; series mostly up to 96.7 µM; activity change, negative = cytotoxicity: at the top concentration; further: nearly all actives have a fitted effect of over 55% in size
Outline: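 Cytotoxicity is measured as loss of cellular ATP: NIH 3T3 cells (400/well) are exposed to compound for 48 or 72 hr at 37 °C, then CellTiter-Glo luminescence is imaged after 10 min at room temperature.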
On the % scale 0 is the no-effect control and ±100 the full control effect; potency means the concentration at half of the fitted maximal effect.

Row | SMILES | activity change, negative = cytotoxicity | outcome | Potency
1 | CCc1nnc([C@@H]2CC(F)(F)CN2C(=O)c2cc(C)oc2C)o1 | -7.09% (inactive) | – | –
2 | Cc1ccc2c(n1)N(C)[C@H](CO)CCN(Cc1cccc(Cl)c1)C2 | -25.8% [at 174 µM] (inactive) | – | –
3 | CC1CCC2(CC1)OCC(C(=O)NCc1ccc3c(c1)OCO3)N2C(=O)c1ccccc1F (stereo unspecified) | – | – | 20 µM (active)
4 | O=C(NCc1nc(-c2ncccn2)no1)[C@H]1CNC[C@@H](C(=O)N2CCCC2)C1 | -8.69% (inactive) | – | –
5 | Cc1nc(-c2cn(C3CCCN(C(=O)c4sccc4C)C3)nn2)no1 (stereo unspecified) | -3.14% (inactive) | – | –
6 | O=C(NCCc1ccc(Cl)cc1)c1ccc2oc(-c3cccnc3)nc2c1 | – | inactive | –
7 | O=C(c1ccccc1Cl)N1CCC(c2nc(-c3cccnn3)no2)CC1 | – | inactive | –
8 | CN(C)Cc1cn(C[C@H]2C[C@@H](NS(=O)(=O)c3ccccc3)[C@H](O)[C@@H]2O)nn1 | -5.32% [at 174 µM] (inactive) | – | –
9 | CCc1ccc(C(=O)NC2CCN(c3cnn(CC)c(=O)c3)CC2)cc1 | -15.7% (inactive) | – | –
10 | O=C(NC1CCN(c2cc(-c3ccc(Cl)cc3)[nH]n2)C1)c1c[nH]c2ccccc12 (stereo unspecified) | – | – | 39.8 µM (active)
11 | O=C(Cc1ccc(F)cc1)NC1CCN(c2nc3ncccc3o2)C1 (stereo unspecified) | -8.47% [at 138 µM] (inactive) | – | –
12 | O=C1Cc2c(-c3ccc(CO)cc3)n[nH]c2CN1CC1CCOCC1 | – | – | 79.4 µM (active)
13 | CCOc1ccc(NC(=O)C2CN(S(C)(=O)=O)CC23CCCCC3)cc1 (stereo unspecified) | -6.07% (inactive) | – | –
14 | N[C@@H]1CC[C@H](C(=O)N2CCN(CCCOc3ccc(F)cc3)CC2)C1 | -28% (inactive) | – | –
15 | COc1cccc([S+](=O)([O-])N2CCCC3(CC(c4ccccc4)=NO3)C2)c1 (stereo unspecified) | -14.2% (inactive) | – | –
16 | O=C(NCCC1COc2ccccc2O1)c1ccc(N2CCCOCC2)nc1 (stereo unspecified) | -4.44% (inactive) | – | –
17 | CCN(CC)C(=O)[C@@H](C)C1CC[C@@]2(C)Cc3sc(N)nc3[C@@H](C)[C@@H]2[C@H]1O (stereo partly specified) | -15.1% [at 174 µM] (inactive) | – | –
18 | CN(C)C(=O)c1nc(-c2ccc(Cl)cc2Cl)c2cnccn12 | -16% (inactive) | – | –
19 | COc1ccc(-c2ccc3c(c2)C(=O)N2CCN(C(=O)CC(C)(C)C)C[C@@H]2C(=O)N3)c(OC)c1 | -6.29% (inactive) | – | –
20 | CC(=O)NC1(C)CCN(Cc2cccc(-c3ccc(C(=O)c4ccccc4)cc3)c2)C1 (stereo unspecified) | – | – | 35.5 µM (active)
21 | CCn1ccc(C(=O)NC2CCCN(c3cc(-c4ccc(F)cc4)[nH]n3)C2)n1 (stereo unspecified) | -20.8% (inactive) | – | –

Row | SMILES | activity change, negative = cytotoxicity | outcome | Potency
22 | COCCN1CCC(N2CCN(S(=O)(=O)c3ccccc3)CC2)C1=O (stereo unspecified) | -10.6% (inactive) | – | –
23 | Cc1noc(C)c1CC(=O)N1CCC(c2n[nH]c(=O)n2Cc2ccc(F)cc2)CC1 | -5.74% (inactive) | – | –
24 | CN(C)CCNC(=O)C(C)(C)Oc1nn(Cc2cccc(Cl)c2)c2ccccc12 | – | – | 10 µM (active)
25 | O=C(CCNc1cnc2cnccn12)NC1CCN(Cc2ccccc2)CC1 | -24.1% (inactive) | – | –
26 | Cc1cc(C(=O)N2CCn3nc(C(=O)Nc4ccccc4)cc3C2)cc(=O)[nH]1 | – | inactive | –
27 | COc1cccc([S+](=O)([O-])N2CCC3(CC2)C(=O)NN=C3c2ccncc2)c1 | – | inactive | –
28 | COCCNc1ncnc2c1CN(C1CCCNCC1)C(=O)CN2C (stereo unspecified) | -32% (inactive) | – | –
29 | Cn1ccnc1C(=O)N1CCCCCCNC(=O)[C@@H]2C[C@@H](C(=O)N3CCc4ccccc4C3)C[C@@H]21 | -13.4% (inactive) | – | –
30 | Cc1cccc(-c2cccc(CN3CCC(NC(=O)Nc4ccccc4)CC3)c2)c1 | – | – | 12.6 µM (active)
31 | COc1cccc(NC(=O)c2cnc3n[nH]c(-c4ccc(OC)cc4C)c3n2)c1 | – | – | 50.1 µM (active)
32 | Cc1nc(N2CCC(NC(=O)C(C)Oc3ccccc3)CC2)cc(C(F)(F)F)n1 (stereo unspecified) | -44.5% (inactive) | – | –
33 | COCCCNC(=O)c1ccc2oc(-c3ccc(OC)nc3)nc2c1 | -22% [at 138 µM] (inactive) | – | –
34 | CN1CCN([C@H]2CCN(C(=O)Cc3cccc(O)c3)C[C@H]2CCCO)CC1 | 2.88% (inactive) | – | –
35 | CC(C)C(=O)N1CCOc2ccc(CN3CCc4ccccc4C3)cc2C1 | – | inactive | –
36 | Cc1ccc2c(n1)N(C)[C@H](CO)CCN(Cc1ccccc1C)C2 | -20.4% [at 174 µM] (inactive) | – | –
37 | COc1ccccc1Nc1ccnc(N2CCC(N[S+](=O)([O-])c3cccs3)CC2)n1 | – | – | 31.6 µM (active)
38 | Cc1nc(N2CCC(C(=O)NCc3ccc(C(C)C)cc3)CC2)cc(C(F)(F)F)n1 | – | – | 25.1 µM (active)
39 | CC(=O)N1CCN(c2cc(-c3noc([C@@H]4CCCN4C4CCC4)n3)ccn2)CC1 | -7.66% [at 138 µM] (inactive) | – | –
40 | Cc1noc([C@@H]2CN(S(=O)(=O)c3cccs3)C[C@H]2C(N)=O)n1 | -16.9% (inactive) | – | –
41 | COCC(=O)Nc1ccc([C@@H](O)[C@H]2COCC(=O)N2Cc2ccc(C(F)(F)F)cc2)cc1 | -11.3% (inactive) | – | –
42 | O=C(NCCc1noc(C2CCCC2)n1)c1cc(F)c(F)cc1Cl | -30.7% (inactive) | – | –

Row | SMILES | activity change, negative = cytotoxicity | outcome | Potency
43 | COc1cccc(CC(=O)N2CCC(N3C(=O)CCC3C(=O)NCc3ccccc3)CC2)c1 (stereo unspecified) | -14.4% (inactive) | – | –
44 | Cc1noc2c(N3CCC(c4ccccc4)CC3)cc(-c3cccnc3)nc12 | -24.6% [at 138 µM] (inactive) | – | –
45 | COc1ccccc1C(=O)N1CCC2(C1)C(=NC1CCCCC1)NC(=O)N2c1cccnc1 (stereo unspecified) | – | inactive | –
46 | O=C(c1cccs1)N1CCOCC2(CN(Cc3cc(F)cc(F)c3)C2)C1 | -19.7% [at 138 µM] (inactive) | – | –
47 | CN(C)C(=O)c1cccnc1OC1CCN(C(=O)c2ccc(Br)o2)C1 (stereo unspecified) | -2.28% (inactive) | – | –
48 | Cc1ccc(-c2nnc3ccc(-c4ccoc4)nn23)nc1 | – | – | 100 µM (active)
49 | O=C(Cc1ccc(F)cc1)NC1CCN(c2cc(-c3ccc(Cl)cc3)[nH]n2)CC1 | -6.32% (inactive) | – | –
50 | CCC(=O)N1Cc2ccccc2CC2(CCN(Cc3ccc(OC)cc3)C2)C1 (stereo unspecified) | -13.7% (inactive) | – | –
51 | O=C(CN1C(=O)NC2(CCCCC2)C1=O)Nc1cccc(Br)c1 | -14.9% (inactive) | – | –
52 | O=C1CC(c2ccccc2)N(C(=O)CNC(=O)NCc2ccc(F)cc2)CCCCCN1 (stereo unspecified) | -6.97% (inactive) | – | –
53 | CNC(=O)c1cccc(-c2cnc3[nH]cc(CC(=O)NCc4cccc(F)c4)c3c2)c1 | – | – | 89.1 µM (active)
54 | CC(C)(C)c1coc([C@@H]2COCCN2C2CCC2)n1 | -17.5% [at 174 µM] (inactive) | – | –
55 | CN1CCCN(C(=O)c2ccccc2OC(F)(F)F)c2ccccc21 | -29.8% (inactive) | – | –
56 | Cc1[nH]ncc1CNC(=O)C1CCN(c2cnn(CC3CC3)c(=O)c2)C1 (stereo unspecified) | 3.61% (inactive) | – | –
57 | CN(CC1CCOCC1)C(=O)c1ccc(Cl)cc1 | -0.189% (inactive) | – | –
58 | COc1nccnc1NC1CCN(C(=O)NCc2ccccc2)CC1 | – | inactive | –
59 | O=C(C1CCCN(Cc2cccc(-c3ccc(F)cc3F)c2)C1)N1CCN(Cc2ccccc2)CC1 (stereo unspecified) | – | – | 39.8 µM (active)
60 | O=C(NCc1ccncc1)c1csc(N2CCN(c3ccccc3F)CC2)n1 | -23.9% (inactive) | – | –
61 | Cc1noc(C2CC3(CCN(C(=O)c4sc(C)nc4C)CC3)CN2C)n1 (stereo unspecified) | -22.6% (inactive) | – | –
